From PubChem BioAssay AID1671202 (University of Kansas High Throughput Screening Laboratory, 2021)
“And” between values parts separate entries of the source, which are not always exact repeats. Equal values may be shown once. The campaign covered roughly 190,000 compounds. About 6,900 (3.6%) were called active. This is one part of a sample in which actives are shown more often than they occur. Cut-off read from the data, not from the text of the source: active = inhibition above about 50%; inactive = the rest.

target: Huntingtin (Homo sapiens) (UniProt P42858); assay: mutant huntingtin-calmodulin interaction inhibitors – biochemical, AlphaScreen, primary screen (AID 1671202); conditions: AlphaScreen His-mHTT/GST-CaM binding, luminescence; at 15 µM, hits give high values;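 note: 0% = both proteins with DMSO and 100% = one protein alone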
Sequence (P42858 whole entry, looked up, stated change not applied): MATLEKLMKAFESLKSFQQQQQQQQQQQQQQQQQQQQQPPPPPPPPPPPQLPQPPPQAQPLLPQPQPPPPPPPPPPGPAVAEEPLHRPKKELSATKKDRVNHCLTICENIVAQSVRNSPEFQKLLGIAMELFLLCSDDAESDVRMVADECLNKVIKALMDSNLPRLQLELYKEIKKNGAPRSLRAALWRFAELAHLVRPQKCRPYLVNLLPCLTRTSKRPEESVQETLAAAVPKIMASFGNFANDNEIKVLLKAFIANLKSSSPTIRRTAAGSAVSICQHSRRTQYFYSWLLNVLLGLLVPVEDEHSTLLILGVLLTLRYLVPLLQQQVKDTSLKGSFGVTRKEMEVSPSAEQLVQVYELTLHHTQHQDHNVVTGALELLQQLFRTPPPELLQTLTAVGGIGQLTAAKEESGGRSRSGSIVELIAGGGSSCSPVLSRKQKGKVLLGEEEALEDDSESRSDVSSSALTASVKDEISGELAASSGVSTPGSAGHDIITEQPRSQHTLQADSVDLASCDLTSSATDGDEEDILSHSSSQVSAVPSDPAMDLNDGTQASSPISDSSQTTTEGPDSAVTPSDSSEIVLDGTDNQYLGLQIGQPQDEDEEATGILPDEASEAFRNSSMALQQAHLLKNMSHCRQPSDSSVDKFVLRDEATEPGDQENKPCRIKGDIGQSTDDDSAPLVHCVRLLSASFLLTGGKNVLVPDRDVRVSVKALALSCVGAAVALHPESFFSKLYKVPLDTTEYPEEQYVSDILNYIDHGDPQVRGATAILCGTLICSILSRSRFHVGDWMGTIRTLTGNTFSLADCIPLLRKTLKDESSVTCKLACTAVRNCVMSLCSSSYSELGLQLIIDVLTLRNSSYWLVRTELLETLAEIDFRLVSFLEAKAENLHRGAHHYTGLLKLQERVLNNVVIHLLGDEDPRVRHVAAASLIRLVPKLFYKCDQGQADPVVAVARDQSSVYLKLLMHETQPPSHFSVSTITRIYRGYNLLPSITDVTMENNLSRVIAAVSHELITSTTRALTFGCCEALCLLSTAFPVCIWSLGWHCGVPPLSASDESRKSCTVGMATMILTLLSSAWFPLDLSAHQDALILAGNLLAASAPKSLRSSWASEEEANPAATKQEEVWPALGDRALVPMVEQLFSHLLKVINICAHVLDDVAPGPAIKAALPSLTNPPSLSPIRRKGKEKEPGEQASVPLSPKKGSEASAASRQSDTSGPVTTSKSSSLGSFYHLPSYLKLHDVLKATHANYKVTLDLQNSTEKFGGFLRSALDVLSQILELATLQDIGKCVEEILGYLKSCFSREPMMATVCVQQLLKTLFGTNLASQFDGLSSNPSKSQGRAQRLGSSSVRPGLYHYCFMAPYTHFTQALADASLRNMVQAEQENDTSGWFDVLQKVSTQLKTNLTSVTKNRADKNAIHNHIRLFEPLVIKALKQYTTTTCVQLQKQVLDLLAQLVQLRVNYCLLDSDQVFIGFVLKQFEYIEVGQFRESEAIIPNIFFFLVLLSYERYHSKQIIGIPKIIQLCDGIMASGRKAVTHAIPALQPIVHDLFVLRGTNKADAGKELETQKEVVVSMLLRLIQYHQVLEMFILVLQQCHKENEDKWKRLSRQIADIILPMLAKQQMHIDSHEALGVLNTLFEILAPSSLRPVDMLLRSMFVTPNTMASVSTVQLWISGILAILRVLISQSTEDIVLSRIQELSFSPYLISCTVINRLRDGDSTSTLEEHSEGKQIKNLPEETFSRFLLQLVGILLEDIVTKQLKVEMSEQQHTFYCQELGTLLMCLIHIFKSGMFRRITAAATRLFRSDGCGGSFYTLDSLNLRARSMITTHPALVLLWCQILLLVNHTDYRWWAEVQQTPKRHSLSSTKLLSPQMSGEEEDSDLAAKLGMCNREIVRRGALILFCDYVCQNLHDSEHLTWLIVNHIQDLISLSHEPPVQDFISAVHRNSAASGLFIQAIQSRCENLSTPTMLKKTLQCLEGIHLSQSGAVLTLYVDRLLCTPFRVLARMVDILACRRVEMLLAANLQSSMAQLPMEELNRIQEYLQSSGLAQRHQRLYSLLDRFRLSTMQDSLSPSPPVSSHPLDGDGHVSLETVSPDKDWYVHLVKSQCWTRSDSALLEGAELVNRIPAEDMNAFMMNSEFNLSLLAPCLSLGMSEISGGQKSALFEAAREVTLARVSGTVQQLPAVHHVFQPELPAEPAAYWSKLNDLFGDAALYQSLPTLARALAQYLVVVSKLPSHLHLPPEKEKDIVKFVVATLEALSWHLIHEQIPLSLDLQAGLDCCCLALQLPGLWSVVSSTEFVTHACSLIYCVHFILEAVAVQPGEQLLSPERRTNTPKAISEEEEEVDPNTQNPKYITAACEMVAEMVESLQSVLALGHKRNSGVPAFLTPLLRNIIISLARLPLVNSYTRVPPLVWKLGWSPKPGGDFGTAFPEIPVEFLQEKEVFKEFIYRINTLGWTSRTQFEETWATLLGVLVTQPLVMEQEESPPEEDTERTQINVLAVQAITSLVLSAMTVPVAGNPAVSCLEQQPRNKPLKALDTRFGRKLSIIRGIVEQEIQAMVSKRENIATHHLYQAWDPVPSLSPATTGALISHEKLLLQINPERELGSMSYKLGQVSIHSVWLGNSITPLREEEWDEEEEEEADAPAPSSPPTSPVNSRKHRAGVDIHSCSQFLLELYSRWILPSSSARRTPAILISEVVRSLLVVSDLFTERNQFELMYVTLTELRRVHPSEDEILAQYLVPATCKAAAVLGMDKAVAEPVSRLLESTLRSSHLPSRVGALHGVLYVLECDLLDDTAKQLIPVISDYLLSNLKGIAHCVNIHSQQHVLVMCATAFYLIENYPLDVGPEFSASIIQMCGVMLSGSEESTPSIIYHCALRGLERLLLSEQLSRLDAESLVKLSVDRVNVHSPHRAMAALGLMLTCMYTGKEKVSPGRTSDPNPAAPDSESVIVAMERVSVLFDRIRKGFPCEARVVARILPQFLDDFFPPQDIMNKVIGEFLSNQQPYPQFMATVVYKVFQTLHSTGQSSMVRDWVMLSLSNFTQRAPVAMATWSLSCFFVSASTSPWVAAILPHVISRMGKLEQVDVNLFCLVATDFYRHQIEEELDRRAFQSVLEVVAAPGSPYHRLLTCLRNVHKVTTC

Row | SMILES | inhibition
1 | CC1=C(C#N)C(=O)NC(=O)/C1=C\c1ccc(-c2cccc(Cl)c2)o1 | 37% (inactive)
2 | COc1cc(OC)c(NC(=O)N2CC3CCCN3c3ccccc32)cc1Cl (centres undefined) | 38.8% (inactive)
3 | CCOc1ccc(-n2c(C)nc3cc(C(=O)NCC(OCC)OCC)ccc32)cc1 | 23% (inactive)
4 | CCCC(=O)N1CCN(c2nc3c(s2)c(C)nn3-c2ccc(F)cc2)CC1 | 0.3% (inactive)
5 | CC1CCCC(C)N1C(=O)c1cccc2c1-c1ccccc1C2=O (centres undefined) | -6% (inactive) and 2.5% (inactive)
6 | COc1ccc2cc(-c3nnc(NC4CCCCC4)s3)c(=O)oc2c1 | -11% (inactive)
7 | CCCCN=C(C(=O)Nc1ccc(Cl)c(C(F)(F)F)c1)c1ccccc1NC(C)=O | 0% (inactive)
8 | COc1ccc(C)cc1NC(=O)N1CCc2c(c(COCc3ccccc3F)nn2C)C1 | 33.8% (inactive)
9 | O=C1c2ccccc2C(=O)N1CN(C(=O)c1ccc([N+](=O)[O-])cc1)c1ccc(F)cc1 | 1% (inactive)
10 | COc1ccc(NC(=O)c2ccc(OC)c([N+](=O)[O-])c2)cc1Cl | -0.1% (inactive)
11 | CCN(CC)CC(O)COc1ccc(C23CC4CC(CC(C4)C2)C3)cc1 (centres undefined) | 98.6% (active)
12 | O=C(NCCc1ccccc1)c1ccc(I)cc1 | -3% (inactive)
13 | O=C(Cc1c(C(=O)O)[nH]c2ccc(Cl)cc12)Nc1cccc(Cl)c1 | 14% (inactive)
14 | O=C(O)C1C2CCC3C(CCC21)C3C(=O)O (centres undefined) | -1.3% (inactive)
15 | CC(C)(C)C(=O)NCCC(O)C1CC1 (centres undefined) | -4% (inactive)
16 | O=C(NCCN1CCOCC1)Nc1ccccc1F | -6.5% (inactive)
17 | COc1cc(OC)c(OC)cc1C=Nc1ccccc1C(=O)O | 5.4% (inactive)
18 | Cc1ccc2c(c1)C(=O)NC1(CCN(C(=O)C3CCC3)CC1)N2 | 3.5% (inactive)
19 | CC(C(=O)Nc1ccc(Cl)c(C(F)(F)F)c1)N1C(=O)c2ccccc2C1=O (centres undefined) | 24% (inactive)
20 | O=C(O)COc1ccccc1C(c1c[nH]c2ccccc12)c1c[nH]c2ccccc12 | 88.9% (active)
21 | O=C(Nc1ccc2c(c1)OCCO2)C1CCc2sc(C(=O)N3CCCC3)cc2C1 (centres undefined) | 12.3% (inactive)
22 | COc1ccc(C(=O)N2CCCCC2CCN2CCCC2)cn1 (centres undefined) | 6.78% (inactive)
23 | O=C(c1cccs1)N1CCN(c2cc(-c3cccnc3)[nH]n2)CC1 | -4.79% (inactive)
24 | O=S(=O)(c1ccc(Cl)cc1)N1CCSC1c1ccccc1Cl (centres undefined) | -18% (inactive)

Row | SMILES | inhibition
25 | CCOC(=O)N1CCC(c2nnc(Cc3ccc(OC)cc3)s2)CC1 | -8.5% (inactive)
26 | CCCc1ccc(OCC(O)CN2CCN(C(=O)OCC)CC2)cc1 (centres undefined) | 24.7% (inactive)
27 | O=C(COc1ccc(Cl)cc1Cl)NCCSc1c[nH]c2ccccc12 | 61% (active)
28 | COc1cc(C(=O)N2CCC(CC(=O)NC3CCCC3)CC2)cc(OC)c1OC | -1.18% (inactive)
29 | CCCN1CCN(C(=O)c2cccc(C3CCCN(C(=O)NCC)C3)c2)CC1 (centres undefined) | 10.7% (inactive)
30 | CCCCN(CC)S(=O)(=O)c1ccc(Cl)cc1 | -36.2% (inactive)
31 | CN(C)CCNC(=O)c1cc2n(n1)CCCN(Cc1cccc(F)c1)C2=O | -3.78% (inactive)
32 | CN(Cc1ccccc1F)c1cc2c(c3c1ccn3C)C1CCC2O1 (centres undefined) | 75.9% (active)
33 | O=C1OC(c2cccc(F)c2)=N/C1=C\c1ccc(Br)cc1 | -1% (inactive)
34 | Cc1ccccc1COc1cccc(/C=C2\C(=O)NN(c3ccccc3)C2=O)c1 | 7% (inactive)
35 | COc1ccccc1C(=O)N1CCC(c2nc(C(=O)N3CCOCC3)c(C)o2)CC1 | -6.99% (inactive)
36 | CC(C)N1C(=O)C(C)N(C(=O)NCc2ccc(F)cc2)c2cccnc21 (centres undefined) | 10.9% (inactive)
37 | O=C(NCc1ccc2c(c1)OCO2)C1CCc2sc(C(=O)N3CCOCC3)cc2C1 (centres undefined) | -0.39% (inactive)
38 | Cc1c(C)n(Cc2ccccc2)c2ccc(C(=O)N3CCN(C(=O)c4ccccc4)CC3)cc12 | 99% (active)
39 | COc1ccc(C)cc1NC(=O)N1CC2CC(NC(=O)c3cccs3)C1C2 (centres undefined) | 3.7% (inactive)
40 | Cc1nnc(NC(=O)CSc2nc(C(C)C)ccc2C#N)s1 | -5% (inactive)
41 | COc1ccc(OCCCC(=O)Nc2ccccc2)cc1 | -9.6% (inactive)
42 | Cc1cc(C)c(S(=O)(=O)N2CCCC2C(=O)NCCc2csc(C)n2)c(C)c1 (centres undefined) | -2.4% (inactive)
43 | N#C/C(=C\c1ccc(O)cc1)c1nc(-c2ccc(Cl)cc2)cs1 | 58.9% (active)
44 | Cc1cccc(-c2nc(CN3CCN(C(=O)C4CC4)CC3)no2)c1 | 4.1% (inactive)
45 | O=C1NC(=O)/C(=C/c2ccc(-c3ccc([N+](=O)[O-])cc3)o2)S1 | 3% (inactive)
46 | O=C(c1cccs1)N1CC(c2nc(-c3ncccn3)no2)C1 | -5.2% (inactive)
47 | Cn1cc(CCN2CCN(C(=O)c3ccc(C(F)(F)F)cc3)CC2)c2cccnc21 | 54.6% (active)
48 | O=C1c2ccccc2C(=O)c2c(NC(=O)c3c(F)cccc3F)cccc21 | 1% (inactive)

Row | SMILES | inhibition
49 | CC1=NN2C(C1)c1ccccc1OC2c1ccc(Cl)cc1 (centres undefined) | -1% (inactive)
50 | Cc1ccc(NC(=O)N2CCC3(CC2)Nc2cc(F)ccc2-n2cccc23)c(Cl)c1 | 31.9% (inactive)
51 | O=C(Nc1ccccc1)Oc1cccc2cccnc12 | 93.6% (active)
52 | O=C(CSc1oc(-c2ccco2)nc1S(=O)(=O)c1ccccc1)Nc1ccc(F)cc1 | 6% (inactive)
53 | NNc1nc2sc3c(c2c(=O)n1Cc1ccccc1)CCCC3 | 79.8% (active)
54 | CCOc1ccc(/C=C2/N=C(c3ccc(Cl)cc3)OC2=O)cc1OCC | -5% (inactive)
55 | O=C(CC1COc2ccccc2NC1=O)Nc1ccc(C(F)(F)F)cc1 (centres undefined) | -6.9% (inactive)
56 | Cc1nc(-c2nnc(NC(=O)c3ccnn3C)o2)cs1 | 50.2% (active)
57 | COCCN=C1Nc2ccccc2NC12CCCN(C(=O)Cc1cccs1)C2 (centres undefined) | 63% (active)
58 | O=C(c1ccco1)N1CCN(c2ncnc3sc(-c4ccccc4)cc23)CC1 | 54.6% (active)
59 | CCCN1CCn2cc(C(=O)NCc3cccc(OC)c3)nc2C1 | 4.35% (inactive)
60 | O=C(c1ncn[nH]1)N1CCN(Cc2ccccc2)CC1 | 90.3% (active)
61 | COc1cccc(CNC(=O)CC2CCN(S(=O)(=O)c3ccc(Cl)s3)CC2)c1 | -9.77% (inactive)
62 | COc1ccccc1C1=NN(C(=O)CN2CCC(C)CC2)C(c2ccc(C)cc2)C1 (centres undefined) | 12.9% (inactive)
63 | CCOc1cc(/C=C2\C(=O)NC(=O)N(c3ccc(F)cc3)C2=O)ccc1O | 5% (inactive)
64 | COc1cc(CN2CCCN(C)CC2)c([N+](=O)[O-])cc1OC | -0.1% (inactive)
65 | CCOc1ccc(CN2C(=O)CCC2(C)C(=O)NC2CCCC(C)C2C)cc1 (centres undefined) | -9% (inactive)
66 | Cc1ccc(C2CC(c3cccc(F)c3)=NN2C(=O)CN2CCOCC2)cc1 (centres undefined) | 67.8% (active)
67 | COc1ccc(-c2csc(/C(C#N)=C/Nc3cccc([N+](=O)[O-])c3)n2)cc1 | -1% (inactive)
68 | Cc1cc(Br)ccc1NC(=O)C(NS(=O)(=O)c1cccs1)C(C)C (centres undefined) | -6% (inactive)
69 | COc1ccc(CNc2nccs2)cc1 | 5.7% (inactive)
70 | CC(C)N1COc2ccc3c(=O)c(-c4ccccc4)coc3c2C1 | -2.5% (inactive)
71 | O=C(NCc1ccc2c(c1)OCO2)c1cc2c(s1)CCN(C(=O)c1ccc(F)cc1)C2 | 1.84% (inactive)
72 | CC(C)NC(=O)N1CCCC(c2cccc(C(=O)N3CCN(c4ccccc4)CC3)c2)C1 (centres undefined) | 51.8% (active)

Row | SMILES | inhibition
73 | Cc1ccc(CN2CCCn3nc(C(=O)NCc4ccccc4Cl)cc3C2=O)cc1 | -2.01% (inactive)
74 | CCC(CC)C(=O)Nc1ccc(Br)cc1F | -9.3% (inactive)
75 | O=C(Nc1ccc(N2CCCCC2)nc1)C1CC1 | -1% (inactive)
76 | CC1CCC2(CC1)NC(=O)N(CC(=O)NCc1ccco1)C2=O (centres undefined) | 1.16% (inactive)
77 | CC(=O)c1cccc(NC(=O)/C(=C\c2ccc3c(c2)OCO3)NC(=O)c2ccccc2Cl)c1 | 7% (inactive)
78 | O=C(CSc1nc2[nH]ncc2c(=O)n1-c1ccccc1)c1ccc(Cl)c(Cl)c1 | 48% (inactive)
79 | Cc1cc(SCC(=O)NCc2ccc3c(c2)OCO3)nc2ccccc12 | -10.7% (inactive)
80 | Cc1ccc(C)c(C2CC(c3ccccc3Cl)=NN2C(=O)CN2CCOCC2)c1 (centres undefined) | 79.4% (active)
81 | C=CCSC1=C(C#N)C(c2ccco2)C(C(=O)Nc2ccccc2OC)=C(C)N1 (centres undefined) | 8% (inactive)
82 | Cn1nccc1C(=O)N1CCCC(c2n[nH]c(C3CC3)n2)C1 (centres undefined) | 5.54% (inactive)
83 | Cn1nc(COc2ccc(F)cc2)c2c1CCN(C(=O)Nc1ccc(F)cc1)C2 | 80% (active)
84 | CC1=C(C(=O)Nc2ccc(C)cc2C)C(c2ccccc2[N+](=O)[O-])n2ncnc2N1 (centres undefined) | 25% (inactive)
85 | O=C1CC(c2ccccc2)=NN1c1ccc([N+](=O)[O-])cc1 | 91% (active)
86 | CCN1CCN(C(=O)c2c(C(C)C)nn(-c3cccc(Cl)c3)c2C(C)C)CC1 | 32.9% (inactive)
87 | COc1cc(NS(=O)(=O)c2ccc(Nc3nc(-c4cccnc4)cs3)cc2)nc(OC)n1 | 25.8% (inactive)
88 | Cc1ccc(C(=O)N2CCC(CCNS(=O)(=O)Cc3ccccc3)CC2)cc1 | 44.2% (inactive)
89 | Cc1cccc(NC(=O)c2ccc(F)c(S(=O)(=O)N3CCc4ccccc43)c2)c1 | -8% (inactive)
90 | CN(C)c1ncccc1C(=O)Nc1ccccc1F | -5.3% (inactive)
91 | Clc1cccc(N2CCN(Cc3cccnc3)CC2)c1 | 1% (inactive)
92 | COc1cccc(C(=O)Nc2c3c(nn2-c2ccc(Cl)cc2)CSC3)c1 | 41% (inactive)
93 | CC(Oc1ccc(Cl)cc1)C(=O)N1CCn2c(nnc2C(C)C)C1 (centres undefined) | 2.1% (inactive)
94 | COc1ccc(C(CC(=O)N2CCN(c3ccccc3)CC2)c2c(O)cc(OC)cc2OC)cc1 (centres undefined) | 34.4% (inactive)
